The values that follow come from PubChem BioAssay (EPA / NIEHS).

Read-out in assay [1]: Intercellular Adhesion Molecule 1 (ICAM1), ICAM1 (gene 3383)
Put plainly: BSK_3C_ICAM1: BioMAP Diversity Plus: 3C Assay for Intercellular Adhesion Molecule 1 (ICAM1) Biomarker Activity (AID 2283003). The conditions noted are these: primary human endothelial cells (HUVEC); actives raise or lower the signal. The method, boiled down: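 Primary human umbilical vein endothelial cells in the BioMAP 3C system were exposed to chemicals for 24 h, then ICAM-1 was quantified by ELISA. Activity was fitted bidirectionally against the DMSO negative control baseline.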

The target of assay [2] is Retinoic acid receptor alpha (Homo sapiens) (UniProt P10276). Put plainly: ATG_RARa_TRANS: Attagene TRANS-FACTORIAL HepG2 Assay for human Retinoic Acid Receptor alpha (RARa) (AID 2283005; active = hit-call score of the fitted dose curve at least 0.9, where 1 is the maximum). The method, boiled down: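 Reporter transcripts, measured by RT-PCR with fluorescent labeling and capillary electrophoresis after 24 h dosing, reflect activity of an exogenous human RARa–GAL4 fusion in transiently transfected HepG2. Fitted for increase relative to DMSO.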
Chain of Retinoic acid receptor alpha (Homo sapiens) (P10276 whole entry, looked up, the tested form may be a part): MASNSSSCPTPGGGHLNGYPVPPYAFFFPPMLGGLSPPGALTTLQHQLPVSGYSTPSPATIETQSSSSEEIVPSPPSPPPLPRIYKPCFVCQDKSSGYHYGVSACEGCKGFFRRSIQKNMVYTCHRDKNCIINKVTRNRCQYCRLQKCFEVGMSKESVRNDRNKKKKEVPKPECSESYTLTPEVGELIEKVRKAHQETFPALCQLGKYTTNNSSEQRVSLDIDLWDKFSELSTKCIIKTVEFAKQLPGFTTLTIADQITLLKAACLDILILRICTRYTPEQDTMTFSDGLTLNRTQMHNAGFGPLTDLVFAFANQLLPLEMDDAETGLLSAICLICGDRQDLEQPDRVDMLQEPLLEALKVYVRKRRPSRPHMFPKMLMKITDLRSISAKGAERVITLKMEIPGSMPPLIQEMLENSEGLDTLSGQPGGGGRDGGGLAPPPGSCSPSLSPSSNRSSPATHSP

Assay [3] can be described thus: BSK_3C_Proliferation: Cell Proliferation Assessment in the BioMAP Diversity Plus: 3C Assay (AID 2283006).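 As to AC50: potency may reflect either rise or fall in cell number versus DMSO.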 As to conditions: primary human endothelial cells (HUVEC). The method, boiled down:
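Human umbilical vein endothelial cells were grown sub-confluent and exposed to chemical for 48 h, then fixed with 10% TCA and stained with 0.1% sulforhodamine B; absorbance at 560 nm gave relative cell number, fitted bidirectionally against DMSO baseline.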

The target in assay [4] is Peroxisome proliferator-activated receptor gamma (Homo sapiens) (UniProt P37231). The assay can be described thus: ATG_PPARg_TRANS: Attagene TRANS-FACTORIAL HepG2 Assay for human Peroxisome Proliferator-activated Receptor-gamma (PPARg) (AID 2283007; active = hit-call score of the fitted dose curve at least 0.9, where 1 is the maximum). Summed up: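 HepG2 cells transiently transfected with multiplexed GAL4-UAS reporter units and exogenous chimeric NR-Gal4 proteins; reporter mRNA quantified after 24 h compound exposure by RT-PCR, fluorescent labelling, HpaI digestion and capillary electrophoresis; gain-of-signal fitted versus DMSO baseline.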
Chain of Peroxisome proliferator-activated receptor gamma (Homo sapiens) (P37231 whole entry, looked up, the tested form may be a part): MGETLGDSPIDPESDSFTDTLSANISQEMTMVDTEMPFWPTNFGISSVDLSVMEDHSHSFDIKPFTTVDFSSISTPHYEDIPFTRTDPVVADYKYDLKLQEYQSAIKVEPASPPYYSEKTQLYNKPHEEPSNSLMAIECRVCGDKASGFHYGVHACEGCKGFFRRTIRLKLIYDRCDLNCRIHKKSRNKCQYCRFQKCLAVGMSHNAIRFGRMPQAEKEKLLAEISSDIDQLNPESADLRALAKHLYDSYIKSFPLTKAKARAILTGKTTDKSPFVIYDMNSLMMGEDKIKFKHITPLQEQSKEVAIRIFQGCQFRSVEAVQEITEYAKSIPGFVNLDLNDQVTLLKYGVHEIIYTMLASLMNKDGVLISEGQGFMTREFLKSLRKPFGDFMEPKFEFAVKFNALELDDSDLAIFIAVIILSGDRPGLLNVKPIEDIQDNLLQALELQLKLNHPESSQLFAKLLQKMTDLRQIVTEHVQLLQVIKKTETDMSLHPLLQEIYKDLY

The target in assay [5] is Nuclear receptor subfamily 1 group I member 2 (Homo sapiens) (UniProt O75469). The assay can be described thus: ATG_PXR_TRANS: Attagene TRANS-FACTORIAL HepG2 Assay for human Pregnane X Receptor (PXR) (AID 2283008; active = hit-call score of the fitted dose curve at least 0.9, where 1 is the maximum). Summed up:
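Read-out is fluorescence of labelled reporter cDNA fragments separated by capillary electrophoresis after RT-PCR and HpaI digestion. Source: HepG2 cells carrying PXR-GAL4/UAS reporter constructs, treated 24 h; activity fitted upward relative to DMSO.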

In assay [6] the target is human RAR-related Orphan Receptor gamma (RORg), RORC (gene 6097) (UniProt P51449). The assay can be described thus: ATG_RORg_TRANS: Attagene TRANS-FACTORIAL HepG2 Assay for human RAR-related Orphan Receptor gamma (RORg) (AID 2283011; active = hit-call score of the fitted dose curve at least 0.9, where 1 is the maximum). Summed up: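 Reporter transcripts from a transfected RORg-GAL4 chimera in HepG2 cells were quantified 24 h after dosing by RT-PCR, 6-FAM labelling, HpaI digestion and capillary electrophoresis; increases over DMSO baseline were fitted.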
Chain of human RAR-related Orphan Receptor gamma (RORg), RORC (gene 6097) (P51449 whole entry, looked up, the tested form may be a part): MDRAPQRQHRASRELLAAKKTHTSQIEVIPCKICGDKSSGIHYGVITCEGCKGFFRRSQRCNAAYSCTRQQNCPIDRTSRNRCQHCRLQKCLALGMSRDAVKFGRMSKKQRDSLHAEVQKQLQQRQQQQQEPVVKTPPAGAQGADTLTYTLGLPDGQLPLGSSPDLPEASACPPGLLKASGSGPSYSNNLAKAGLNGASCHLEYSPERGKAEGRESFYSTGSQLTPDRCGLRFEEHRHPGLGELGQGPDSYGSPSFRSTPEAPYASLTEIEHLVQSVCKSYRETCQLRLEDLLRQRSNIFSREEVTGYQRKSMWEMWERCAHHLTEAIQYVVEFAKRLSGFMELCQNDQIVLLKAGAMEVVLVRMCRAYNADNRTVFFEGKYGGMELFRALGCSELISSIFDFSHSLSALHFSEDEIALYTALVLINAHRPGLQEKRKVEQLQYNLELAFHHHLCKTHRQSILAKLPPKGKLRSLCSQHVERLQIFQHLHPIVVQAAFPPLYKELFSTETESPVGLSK

Assay [7] concerns the target human Retinoid X Receptor beta (RXRb), RXRB (gene 6257) (UniProt P28702). The assay can be described thus: ATG_RXRb_TRANS: Attagene TRANS-FACTORIAL HepG2 Assay for human Retinoid X Receptor beta (RXRb) (AID 2283013; active = hit-call score of the fitted dose curve at least 0.9, where 1 is the maximum). The method, boiled down:
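HepG2 cells transiently transfected with multiplexed reporter units driven by GAL4-UAS and exogenous chimeric NR-Gal4 proteins; treated 24 h. Reporter mRNA measured by RT-PCR, 6-FAM labelling and capillary electrophoresis; gain-of-signal fitted versus DMSO baseline.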

The target of assay [8] is human Thyroid Receptor alpha (THRa1), THRA (gene 7067) (UniProt P10827). The assay can be described thus: ATG_THRa1_TRANS: Attagene TRANS-FACTORIAL HepG2 Assay for human Thyroid Receptor alpha (THRa1) (AID 2283014; active = hit-call score of the fitted dose curve at least 0.9, where 1 is the maximum). The method, boiled down:
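Transcripts from GAL4-UAS-driven reporters, measured after 24 h compound exposure by RT-PCR plus capillary electrophoresis of 6-FAM-labeled fragments, were fitted for gain of signal relative to DMSO. Cells: transiently transfected HepG2 expressing NR-Gal4 chimeras.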

Read-out in assay [9]: E-selectin (Homo sapiens) (UniProt P16581)
Put plainly: BSK_3C_Eselectin: BioMAP Diversity Plus: 3C Assay for Eselectin Biomarker Activity (AID 2283015).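 As to outcome: cell surface E-selectin protein quantified by ELISA 24 h after dosing.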 As to conditions: primary human endothelial cells (HUVEC); actives raise or lower the signal. Summed up: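 E-selectin ELISA readout, fitted bidirectionally relative to DMSO, taken 24 h post-dosing in HUVEC cultures of the 3C system. Overt cytotoxicity tracked with sulforhodamine B staining of parallel wells.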

Read-out in assay [10]: Interleukin-1 alpha (IL1a), IL1A (gene 3552)
Put plainly: BSK_BE3C_IL1a: BioMAP Diversity Plus: BE3C Assay for Interleukin-1 alpha (IL1a) Biomarker Activity (AID 2283016). As to conditions: primary human bronchial epithelial cells; actives raise or lower the signal. Summed up: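 Human primary bronchial epithelial cells (BE3C system) were dosed with compound and IL-1a measured by ELISA 24 h later. Activity was fitted bidirectionally against DMSO baseline; cytotoxicity was tracked in parallel cultures by SRB total-protein staining.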

Read-out in assay [11]: Monocyte Chemoattractant Protein-1 (MCP1), CCL2 (gene 6347)
Put plainly: BSK_4H_MCP1: BioMAP Diversity Plus: 4H Assay for Monocyte Chemoattractant Protein-1 (MCP1) Biomarker Activity (AID 2283018). As to conditions: primary human endothelial cells (HUVEC); actives raise or lower the signal. Summed up: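 Human umbilical vein endothelial cells (4H system) dosed with chemical; MCP-1 measured by ELISA 24 h after dosing. Bidirectional curve fitting against DMSO negative control as baseline; parallel SRB total-protein staining tracks overt cytotoxicity.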

Read-out in assay [12]: Human Leukocyte Antigen - DR isotype (HLADR), HLA-DRA (gene 3122)
Put plainly: BSK_3C_HLADR: BioMAP Diversity Plus: 3C Assay for Human Leukocyte Antigen - DR isotype (HLADR) Biomarker Activity (AID 2283019).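 As to outcome: ELISA of cell-surface HLA-DR on HUVEC 24 h after dosing.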 As to conditions: primary human endothelial cells (HUVEC); actives raise or lower the signal. Summed up:
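Bidirectional fitting against DMSO was applied to the HLA-DR ELISA signal from human umbilical vein endothelial cells, 24 h post-dose. Cytotoxicity came from parallel SRB total-protein staining; 3C proliferation was counted by SRB at 48 h.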

Read-out in assay [13]: Interleukin-8 (IL8), CXCL8 (gene 3576)
Put plainly: BSK_3C_IL8: BioMAP Diversity Plus: 3C Assay for Interleukin-8 (IL8) Biomarker Activity (AID 2283020). The conditions noted are these: primary human endothelial cells (HUVEC); actives raise or lower the signal. The method, boiled down:
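Primary human umbilical vein endothelial cells (3C system) were exposed to test chemical for 24 h, then IL-8 was quantified by ELISA. Responses were fitted bidirectionally against DMSO vehicle as baseline.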

Read-out in assay [14]: Monokine induced gamma interferon (MIG), CXCL9 (gene 4283)
The assay can be described thus: BSK_3C_MIG: BioMAP Diversity Plus: 3C Assay for Monokine induced gamma interferon (MIG) Biomarker Activity (AID 2283021).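 As to AC50: MIG protein level measured by immunoassay in the treated endothelial cultures.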 The conditions noted are these: primary human endothelial cells (HUVEC); actives raise or lower the signal. Summed up:
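Primary human umbilical vein endothelial cells in the 3C system were exposed to chemical for 24 h, after which MIG was quantified by ELISA. Activity was fitted bidirectionally against DMSO as negative control and baseline.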

For assay [15], the target named is human Vitamin D Receptor (VDR), VDR (gene 7421) (UniProt P11473). The assay can be described thus: ATG_VDR_TRANS: Attagene TRANS-FACTORIAL HepG2 Assay for human Vitamin D Receptor (VDR) (AID 2283022; active = hit-call score of the fitted dose curve at least 0.9, where 1 is the maximum). The method, boiled down:
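Transactivation by an exogenous VDR-Gal4 chimera in transiently transfected HepG2 cells was measured as reporter transcript level 24 hours after chemical treatment. RT-PCR products were analysed by capillary electrophoresis and fitted in the positive direction relative to DMSO.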

Assay [16] deals with human RAR-related Orphan Receptor beta (RORb), RORB (gene 6096) (UniProt Q92753). The assay can be described thus: ATG_RORb_TRANS: Attagene TRANS-FACTORIAL HepG2 Assay for human RAR-related Orphan Receptor beta (RORb) (AID 2283010; active = hit-call score of the fitted dose curve at least 0.9, where 1 is the maximum). Summed up:
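HepG2 cells were transiently transfected with multiplexed GAL4-UAS reporter units expressing chimeric nuclear receptor–GAL4 proteins, then dosed for 24 h. Reporter mRNA was quantified by RT-PCR with fluorescent labelling and capillary electrophoresis; gain of signal was fitted relative to DMSO.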

In assay [17] the target is Retinoic acid receptor RXR-alpha (Homo sapiens) (UniProt P19793). The assay can be described thus: ATG_RXRa_TRANS: Attagene TRANS-FACTORIAL HepG2 Assay for human Retinoid X Receptor alpha (RXRa) (AID 2283012; active = hit-call score of the fitted dose curve at least 0.9, where 1 is the maximum). Summed up:
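HepG2 cells transiently transfected with multiplexed GAL4-UAS reporter units and chimeric NR-GAL4 fusions, dosed 24 h. Reporter mRNA measured by RT-PCR, FAM labelling, HpaI digestion and capillary electrophoresis; gain-of-signal fitted relative to DMSO baseline.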

Read-out in assay [18]: Monocyte Chemoattractant Protein-1 (MCP1), CCL2 (gene 6347)
The assay can be described thus: BSK_3C_MCP1: BioMAP Diversity Plus: 3C Assay for Monocyte Chemoattractant Protein-1 (MCP1) Biomarker Activity (AID 2283017). The conditions noted are these: primary human endothelial cells (HUVEC); actives raise or lower the signal. Summed up:
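MCP-1 was measured by ELISA 24 h after dosing in primary HUVEC 3C cultures and fitted in both directions relative to DMSO; cytotoxicity was checked by SRB total-protein staining in parallel wells.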

The structures appear in SMILES notation. Results filed as inconclusive are left out. Active and inactive are the calls of the source. The calls were made as follows, unless noted: active = hit-call score of the fitted dose curve at least 0.9, where 1 is the maximum; inactive = score below 0.9.

Chain of E-selectin (Homo sapiens) (P16581 whole entry, looked up): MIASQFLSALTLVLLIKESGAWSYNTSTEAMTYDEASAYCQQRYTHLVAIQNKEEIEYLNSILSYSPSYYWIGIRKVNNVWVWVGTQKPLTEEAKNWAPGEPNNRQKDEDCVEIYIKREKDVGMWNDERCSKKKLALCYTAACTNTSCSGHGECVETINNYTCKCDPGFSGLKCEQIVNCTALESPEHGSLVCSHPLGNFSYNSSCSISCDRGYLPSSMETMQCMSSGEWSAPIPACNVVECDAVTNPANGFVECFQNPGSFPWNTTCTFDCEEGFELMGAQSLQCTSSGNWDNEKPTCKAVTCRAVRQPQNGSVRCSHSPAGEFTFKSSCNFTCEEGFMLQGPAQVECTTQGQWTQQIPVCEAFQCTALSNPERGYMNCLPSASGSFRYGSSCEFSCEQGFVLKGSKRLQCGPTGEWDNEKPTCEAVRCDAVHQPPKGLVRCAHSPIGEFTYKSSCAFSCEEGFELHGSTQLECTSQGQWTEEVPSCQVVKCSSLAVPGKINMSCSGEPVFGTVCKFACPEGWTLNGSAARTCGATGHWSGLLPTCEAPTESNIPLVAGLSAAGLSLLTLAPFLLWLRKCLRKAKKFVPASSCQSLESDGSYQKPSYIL
Chain of human Thyroid Receptor alpha (THRa1), THRA (gene 7067) (P10827 whole entry, looked up, the tested form may be a part): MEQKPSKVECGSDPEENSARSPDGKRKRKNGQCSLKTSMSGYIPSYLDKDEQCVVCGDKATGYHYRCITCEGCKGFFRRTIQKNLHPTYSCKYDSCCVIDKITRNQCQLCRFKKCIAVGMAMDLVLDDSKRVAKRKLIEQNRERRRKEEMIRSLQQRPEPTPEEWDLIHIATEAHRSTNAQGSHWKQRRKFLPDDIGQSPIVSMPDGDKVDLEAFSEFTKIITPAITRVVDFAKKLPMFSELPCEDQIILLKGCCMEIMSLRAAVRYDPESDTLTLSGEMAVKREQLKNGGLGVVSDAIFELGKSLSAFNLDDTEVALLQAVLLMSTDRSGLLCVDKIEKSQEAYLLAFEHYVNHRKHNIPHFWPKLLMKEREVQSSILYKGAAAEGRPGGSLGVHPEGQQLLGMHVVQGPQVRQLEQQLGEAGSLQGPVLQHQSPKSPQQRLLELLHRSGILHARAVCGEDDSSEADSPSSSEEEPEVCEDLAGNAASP
Chain of Nuclear receptor subfamily 1 group I member 2 (Homo sapiens) (O75469 whole entry, looked up, the tested form may be a part): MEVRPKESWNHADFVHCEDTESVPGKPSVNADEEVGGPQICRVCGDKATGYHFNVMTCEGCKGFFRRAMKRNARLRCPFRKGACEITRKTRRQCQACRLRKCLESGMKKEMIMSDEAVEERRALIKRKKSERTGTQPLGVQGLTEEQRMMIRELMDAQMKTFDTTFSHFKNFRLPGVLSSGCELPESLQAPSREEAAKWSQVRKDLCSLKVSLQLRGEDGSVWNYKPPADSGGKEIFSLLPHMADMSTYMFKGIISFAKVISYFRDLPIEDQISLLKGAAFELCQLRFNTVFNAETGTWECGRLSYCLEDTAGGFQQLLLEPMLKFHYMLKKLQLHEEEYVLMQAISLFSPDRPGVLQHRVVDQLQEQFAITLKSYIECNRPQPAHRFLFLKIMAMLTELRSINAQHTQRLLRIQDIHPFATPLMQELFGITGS
Chain of human Retinoid X Receptor beta (RXRb), RXRB (gene 6257) (P28702 whole entry, looked up, the tested form may be a part): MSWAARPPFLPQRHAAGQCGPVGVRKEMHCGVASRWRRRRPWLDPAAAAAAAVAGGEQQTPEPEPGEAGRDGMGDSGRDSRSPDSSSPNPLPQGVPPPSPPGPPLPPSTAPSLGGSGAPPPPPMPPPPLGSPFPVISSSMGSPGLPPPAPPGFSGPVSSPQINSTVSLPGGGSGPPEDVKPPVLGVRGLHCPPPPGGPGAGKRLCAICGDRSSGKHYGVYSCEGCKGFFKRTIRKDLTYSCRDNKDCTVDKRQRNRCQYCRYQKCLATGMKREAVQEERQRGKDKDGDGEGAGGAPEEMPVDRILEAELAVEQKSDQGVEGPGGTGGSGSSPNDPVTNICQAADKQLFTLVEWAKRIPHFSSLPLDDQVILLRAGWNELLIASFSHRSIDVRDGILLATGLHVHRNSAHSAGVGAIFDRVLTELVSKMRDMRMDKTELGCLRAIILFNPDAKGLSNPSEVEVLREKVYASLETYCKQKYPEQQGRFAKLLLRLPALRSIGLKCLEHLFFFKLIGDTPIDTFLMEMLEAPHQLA
Chain of human Vitamin D Receptor (VDR), VDR (gene 7421) (P11473 whole entry, looked up, the tested form may be a part): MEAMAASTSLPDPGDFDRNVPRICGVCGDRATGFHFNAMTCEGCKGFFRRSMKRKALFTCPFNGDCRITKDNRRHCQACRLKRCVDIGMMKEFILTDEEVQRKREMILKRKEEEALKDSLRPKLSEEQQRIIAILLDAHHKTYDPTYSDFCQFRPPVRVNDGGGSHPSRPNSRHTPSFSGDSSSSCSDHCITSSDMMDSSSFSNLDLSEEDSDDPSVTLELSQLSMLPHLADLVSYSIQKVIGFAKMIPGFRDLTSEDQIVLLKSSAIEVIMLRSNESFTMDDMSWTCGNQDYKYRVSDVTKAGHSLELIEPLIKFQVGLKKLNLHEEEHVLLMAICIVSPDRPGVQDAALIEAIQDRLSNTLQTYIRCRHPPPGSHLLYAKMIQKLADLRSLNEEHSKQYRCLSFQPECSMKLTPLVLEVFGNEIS
Chain of human RAR-related Orphan Receptor beta (RORb), RORB (gene 6096) (Q92753 whole entry, looked up, the tested form may be a part): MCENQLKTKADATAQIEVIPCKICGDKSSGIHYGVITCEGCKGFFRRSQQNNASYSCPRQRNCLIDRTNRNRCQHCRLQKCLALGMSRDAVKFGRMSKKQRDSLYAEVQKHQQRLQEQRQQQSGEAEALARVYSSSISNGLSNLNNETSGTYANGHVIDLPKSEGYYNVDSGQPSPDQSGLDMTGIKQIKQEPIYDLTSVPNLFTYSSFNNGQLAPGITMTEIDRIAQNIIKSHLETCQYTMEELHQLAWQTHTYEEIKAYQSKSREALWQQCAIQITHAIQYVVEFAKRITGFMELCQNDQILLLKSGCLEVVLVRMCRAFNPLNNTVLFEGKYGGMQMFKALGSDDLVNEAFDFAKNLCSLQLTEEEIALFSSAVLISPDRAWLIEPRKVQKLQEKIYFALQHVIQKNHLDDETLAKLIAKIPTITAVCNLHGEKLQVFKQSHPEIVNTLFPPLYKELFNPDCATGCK
Chain of Retinoic acid receptor RXR-alpha (Homo sapiens) (P19793 whole entry, looked up, the tested form may be a part): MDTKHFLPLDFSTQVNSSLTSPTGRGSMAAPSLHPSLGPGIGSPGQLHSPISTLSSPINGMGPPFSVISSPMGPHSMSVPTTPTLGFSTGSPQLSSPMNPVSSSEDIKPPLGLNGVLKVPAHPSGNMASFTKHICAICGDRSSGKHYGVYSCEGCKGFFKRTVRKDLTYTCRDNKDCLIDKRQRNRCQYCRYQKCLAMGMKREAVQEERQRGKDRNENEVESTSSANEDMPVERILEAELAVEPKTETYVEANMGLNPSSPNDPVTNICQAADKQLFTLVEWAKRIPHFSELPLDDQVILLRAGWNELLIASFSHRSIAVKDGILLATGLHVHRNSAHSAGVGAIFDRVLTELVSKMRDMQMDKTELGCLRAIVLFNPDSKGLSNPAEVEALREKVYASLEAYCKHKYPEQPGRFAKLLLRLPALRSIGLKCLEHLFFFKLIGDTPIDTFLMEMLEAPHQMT

For the compound `CCCCN(CCCC)C(=S)[S-].CCCCN(CCCC)C(=S)[S-].[Ni+2]`, the result in [1], in assay [2], in assay [3], in assay [4], in assay [6] and in assay [7] was inactive. Moreover, the outcome in assay [8], in assay [9], in assay [10], in [11], in assay [12] and in assay [13] was inactive. In addition, the result in assay [14] and in assay [15] was inactive. Besides, the AC50 in [5] was 2.73 µM (active).

Consider `O=C1C=CC(=O)c2ccccc21`, for which the AC50 in assay [1] is 5.9 µM (active); in [3] it was 0.46 µM (active); in assay [4], 5.98 µM (active); in [9], 4.15 µM (active); in assay [10] it was 3.75 µM (active); in assay [18] it was 3.04 µM (active). For the same compound, the AC50 in [11] was 1.45 µM (active); in assay [12] it was 2.14 µM (active); in assay [13], 5.23 µM (active); in [14], 6.7 µM (active). The compound was called inactive in [5], in [16], in assay [6], in assay [17], in assay [7] and in assay [8]. Besides, in assay [15], the outcome was inactive.

As to `CCOP(=S)(OCC)OP(=S)(OCC)OCC`, the AC50 in assay [1] was 36.8 µM (active); in [3], 31.6 µM (active); in [4] it was 25.8 µM (active); in [5], 0.94 µM (active); in [7] it was 50.2 µM (active); in [9], 32.1 µM (active). In addition, the AC50 is 33.5 µM (active) in assay [11] and 30.4 µM (active) in [12]. Also, the result in [16], in assay [17], in assay [8], in assay [10], in assay [13] and in [14] was inactive.
